Pf apPOL inh: Pf-apPOL DNA polymerase inhibition. Recombinant Pf-apPOL, molecular beacon fluorescence, 1.5 h. inhibition, % at 10 µM. 0.25% of 210,000 active. AID 1794808
mHTT CaM bind: mHTT-calmodulin interaction abrogation | P42858 | AlphaScreen His-mHTT/GST-CaM binding, luminescence | inhibition, % at 15 µM | 3.6% of 190,000 active | AID 1671202
Each line names hits and unclear results; the compound was inactive in the other large screens. Rows were chosen to be rich in hits. Some 3.5% of all compounds tested hit in one or more screens of this group. Cut-off read from the data, not from the text of the source: active = inhibition above about 50%; inactive = the rest.

COc1ccc(NC(=O)CSc2nc3c(cnn3-c3ccc(C)c(C)c3)c(=O)[nH]2)c(OC)c1	none
CC1(c2ccc(Cl)cc2)CC(C)(C)N(C(=O)c2cccnc2)c2ccccc21 (stereo not drawn)	none
Cc1[nH]nc2c1C(c1ccc3c(c1)OCO3)C(C#N)=C(N)O2 (stereo not drawn)	none
N#CC1=C(N)Oc2n[nH]c(-c3ccccn3)c2C1c1ccc([N+](=O)[O-])s1 (stereo not drawn)	mHTT CaM bind 99.0
NC(=O)c1cc(N2C(=O)CCC2=O)ccc1N1CCOCC1	none
CCc1cccc(N2C=C(C(=O)N3CCC(C)CC3)S(=O)(=O)c3ccccc32)c1	none
COc1ccccc1NC(=O)CN1CCC2(CC1)N=C(c1cccc(Cl)c1)C(=O)N2	mHTT CaM bind 97
COCCn1cc2c3c(cccc31)CN(C(=O)COC)CC2	none
Cc1nn(C2CCS(=O)(=O)C2)c(C)c1CC(=O)Nc1nc(-c2ccco2)cs1 (stereo not drawn)	none
COc1ccc(NC(=O)CN2CCC3(CC2)N=C(c2ccc(C)cc2)C(=O)N3)c(OC)c1	none
COc1ccc2c(=O)c(Oc3ccccc3Br)c(C(F)(F)F)oc2c1	none
Cc1ccsc1C(=O)N1CCC(n2nc(-c3ccsc3)ccc2=O)CC1	mHTT CaM bind 96.2
Clc1ccc(CN2CCc3nc(Nc4ccc5c(c4)OCO5)ncc3C2)cc1	none
COc1cc(CN2CCc3nc(Nc4ccccc4)ncc3C2)ccc1OC(C)C	mHTT CaM bind 57
O=C(c1nccc2ccccc12)N1CCc2nc3cc(-c4ccccc4)[nH]n3c(=O)c2C1	mHTT CaM bind 56
C=CCn1c(OC)nc2c1c(=O)n(C)c(=O)n2C	none
CC(=O)Nc1nc(-c2ccccc2)c(-c2ccccc2)o1	none
Nc1nc(NC(=O)C(Cl)(Cl)Cl)nn1-c1ccccc1	mHTT CaM bind 85
COc1ccc(NC(=O)CSC2=NC(=O)CC(C)=N2)cc1	Pf apPOL inh 76
COc1ccc(N2CCN(C(=O)CN(C)S(=O)(=O)c3ccc(Cl)cc3)CC2)cc1	Pf apPOL inh 89
CC(C)C1C(=O)N(Cc2cn(CC3CCCCC3)nn2)CCS(=O)(=O)N1Cc1ccc(-c2ccc(F)cc2)cc1 (stereo not drawn)	none
N#CC1=C(N)SC(N)=C(C#N)C1c1ccc(-c2ccccc2)cc1	mHTT CaM bind 52
O=C(Nc1c2c(nn1-c1ccc([N+](=O)[O-])cc1)CSC2)c1ccc(Cl)c([N+](=O)[O-])c1	mHTT CaM bind 56
N#CC1=C(N)Oc2n[nH]c(-c3ccccn3)c2C1c1cccnc1 (stereo not drawn)	none
O=C(Nc1ccccc1[N+](=O)[O-])c1ccc(Cl)c(S(=O)(=O)NCc2ccccc2)c1	none
Cc1ccc(C)c(N2CCN(C(=O)C3CCC3)CC2)c1	none
CC(C)CC(=O)N1CCc2cn(C)c3cccc(c23)C1	none
Cc1cccc(-n2ccnc2SCC(=O)Nc2cccc(C(F)(F)F)c2)c1	none
C[C@@H]1CC=C[C@H]2[C@H]1C(=O)N(Cc1ccccc1)[C@H]2c1ccc(-c2ccc(F)cc2)cc1F	none
O=C(NCCCn1ccnc1)c1nc(-c2ccc(Br)o2)no1	none (no result: Pf apPOL inh)
COc1ccc(C(C[N+](=O)[O-])Sc2cccc3cccnc23)cc1 (stereo not drawn)	mHTT CaM bind 100
Cc1cccc(Nc2nccc(C3CCCN(C(=O)C4CCCO4)C3)n2)c1 (stereo not drawn)	mHTT CaM bind 73.5
Cc1cc([N+](=O)[O-])nn1CCCC(=O)Nc1cc(Oc2ccc3c(c2)CCC3)cc([N+](=O)[O-])c1	none
O=C(NCc1ccc2c(c1)OCO2)c1ccc(-c2cccs2)nc1	none
Cc1cccc(CNS(=O)(=O)c2cc3n(c2)CCCNC3=O)c1	none
O=C1C=C(c2ccccc2)OC(c2ccccc2)N1c1ccccc1 (stereo not drawn)	none
CC(C)(C)N=C1Nc2ccccc2NC12CCCN(C(=O)Cc1cccs1)C2 (stereo not drawn)	mHTT CaM bind 64
O=c1[nH]c2ccc(Cl)cc2c(-c2ccccc2)c1C1=NOC(c2ccc(F)cc2)C1 (stereo not drawn)	mHTT CaM bind 100
CCOCC(=O)N1CCc2cn(CC)c3cccc(c23)C1	none
O=C1CC(c2cccs2)CC2=C1C(c1ccc([N+](=O)[O-])cc1)Nc1ccccc1N2 (stereo not drawn)	none
COc1ccc(NC(=O)c2cc3cc4ccc(C)cc4nc3s2)c(OC)c1	none
CC1CCN(Cc2nc(C(=O)NC3CCCCC3)co2)CC1	none
COc1ncccc1CN(C)C(=O)c1cccs1	none
CCCCOc1ccc(Nc2cc(C)nc3ccc(OC)cc23)cc1	mHTT CaM bind 61
O=C(NCc1ccc2c(c1)OCO2)C(=O)NCC1CCN(S(=O)(=O)C2CC2)CC1	none
CNc1cc(Nc2ccccc2)c2c3c(onc13)-c1ccccc1C2=O	mHTT CaM bind 98
CNC(=O)C1CCCN(c2nc3ncn(CC(=O)NC4CCCC4)c(=O)c3s2)C1 (stereo not drawn)	none
Brc1ccc(Nc2nc(NCc3ccco3)c3ccccc3n2)cc1	mHTT CaM bind 100
CC(C)(C)CC(C)(C)c1ccc(OCC(O)C[N+]2(C)CCCC2)cc1 (stereo not drawn)	none
Cc1c(C)n(CC(O)CN2CCCCCC2)c2ccccc12 (stereo not drawn)	none
COCCN=C1Nc2ccccc2NC12CCCN(C(=O)c1ccccn1)C2 (stereo not drawn)	none
CC1C(=O)N(Cc2cn(Cc3ccco3)nn2)CCS(=O)(=O)N1Cc1ccc(-c2cccc(N(C)C)c2)cc1 (stereo not drawn)	mHTT CaM bind 64
CCOC(=O)N1CCC2(CC1)N=C(c1ccc3c(c1)OCO3)CC(c1ccccc1O)N2 (stereo not drawn)	none
COc1cccc(-c2nc(C=Nc3ccc(Cl)cc3Cl)c(O)o2)c1	none
COc1ccc(CNS(=O)(=O)c2ccc3[nH]c4c(c3c2)CCCCC4)cc1	mHTT CaM bind 97.3
Cc1cccc(CNC(=O)c2nn(C)c3c2CN(C(=O)c2ccccc2F)CC3)c1	none
COc1ccc(C(=O)N2CCc3cc(OC)c(OC)cc3C2)cc1OC	none
O=[N+]([O-])c1c(Cl)cc(O)c2c1C1C=CCC1C(c1ccc(Br)cc1)N2 (stereo not drawn)	mHTT CaM bind 98
CN(C)CCNC(=O)C1CCN(Cc2cc3ccccc3n2Cc2cccc(F)c2)CC1	mHTT CaM bind 100
CC(=O)n1c2c(c3ccccc31)OC(N)=C(C#N)C2c1ccc(C(C)C)cc1 (stereo not drawn)	mHTT CaM bind 50
O=[N+]([O-])c1ccc(N2CCN(c3cccc(C(F)(F)F)c3)CC2)s1	none
CCOc1ccccc1/C=C1/N=C(c2cc([N+](=O)[O-])ccc2OC)OC1=O	none
N#CC1=CN(c2ccc(C(F)(F)F)cc2)c2ccccc2S1(=O)=O	none
O=C(Nc1cc(Cl)cc(Cl)c1)N1CCc2nc[nH]c2C1	none
Cn1cccc1C(=O)N1CCCCC1c1nncn1Cc1ccccc1 (stereo not drawn)	none
COc1ccc(Cl)cc1NC(=O)CN(c1cccc(Br)c1)S(C)(=O)=O	none
Cc1cccc(-c2cc(C(=O)N3CCC(C)CC3)no2)c1	none
CN(C)c1ccc(NC(=O)c2ccc(Br)cc2)cc1	none
CN(C)c1ccc2sc(SCC(=O)Nc3ccccc3)nc2c1	none
COc1ccc(CN2CCC(C(=O)N(CCO)Cc3ccccc3)CC2)c(OC)c1	none
COc1ccc(C)cc1NC(=O)C1c2ccccc2C(=O)N2CCc3ccccc3C12 (stereo not drawn)	none
Cc1nccn1CCNC(=O)c1ccccc1C(F)(F)F	none
